# Results as given in PubChem BioAssay AID1671463 (Sanford-Burnham Center for Chemical Genomics, 2021).
# Screen size: about 370,000 compounds; about 520 (0.14%) were called active. The full list was thinned out, with actives kept by preference. Values without a mark were called inactive. Cut-off read from the data, not from the text of the source: active = activation above about 40%; inactive = the rest.
# Biological target: Atrial natriuretic peptide receptor 1 (Homo sapiens) (UniProt P16066)
# Assay: GC-A stimulated cGMP production enhancers – HEK293 GC-A cells, cGMP TR-FRET, EC30 ANP, primary screen (AID 1671463)
# Conditions: at 10 µM, stronger effect = higher value; 0% at EC30 ANP, 100% saturating ANP unless noted
# Chain of Atrial natriuretic peptide receptor 1 (Homo sapiens) (P16066 whole entry, looked up): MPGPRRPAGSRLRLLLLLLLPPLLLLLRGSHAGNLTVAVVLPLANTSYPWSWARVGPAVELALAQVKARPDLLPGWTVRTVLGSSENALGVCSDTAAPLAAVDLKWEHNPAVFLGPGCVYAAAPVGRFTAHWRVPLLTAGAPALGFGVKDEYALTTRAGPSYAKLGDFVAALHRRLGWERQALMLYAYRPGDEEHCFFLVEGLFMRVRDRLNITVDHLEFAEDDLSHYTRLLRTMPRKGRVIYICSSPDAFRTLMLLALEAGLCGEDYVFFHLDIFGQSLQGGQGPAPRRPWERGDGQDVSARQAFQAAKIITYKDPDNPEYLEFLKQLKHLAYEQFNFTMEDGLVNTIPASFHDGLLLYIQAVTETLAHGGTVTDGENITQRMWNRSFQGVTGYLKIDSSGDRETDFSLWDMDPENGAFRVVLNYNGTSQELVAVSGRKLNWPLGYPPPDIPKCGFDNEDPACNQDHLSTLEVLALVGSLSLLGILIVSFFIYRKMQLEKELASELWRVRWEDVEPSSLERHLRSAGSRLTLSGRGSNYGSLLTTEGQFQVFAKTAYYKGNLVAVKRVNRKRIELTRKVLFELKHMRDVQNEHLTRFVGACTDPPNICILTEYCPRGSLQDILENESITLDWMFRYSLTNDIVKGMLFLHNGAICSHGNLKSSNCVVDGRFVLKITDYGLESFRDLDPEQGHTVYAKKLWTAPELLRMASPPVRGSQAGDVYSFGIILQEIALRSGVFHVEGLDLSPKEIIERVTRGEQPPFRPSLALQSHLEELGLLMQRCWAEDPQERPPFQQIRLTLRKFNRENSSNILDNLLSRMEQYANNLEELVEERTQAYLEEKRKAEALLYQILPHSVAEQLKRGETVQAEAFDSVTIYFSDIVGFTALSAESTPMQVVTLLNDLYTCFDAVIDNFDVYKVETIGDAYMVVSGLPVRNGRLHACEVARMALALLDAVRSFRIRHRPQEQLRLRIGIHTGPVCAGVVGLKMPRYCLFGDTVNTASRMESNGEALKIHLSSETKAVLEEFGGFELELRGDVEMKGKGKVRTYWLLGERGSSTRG
row,SMILES,activation
1,CCOC(=O)CC1=C(C(=O)OCC)C2(C(=O)N1)C(C(=O)OC)=C(N)Oc1ccccc12 (stereo not given),-13.7% [setting not given]
2,COC(=O)C1=C(c2cc3ccccc3o2)C[C@@H]2CC[C@H]1N2C(=O)NC1CCCCC1,-7.28%
3,Cc1cccc(N2C(=O)NC(=O)/C(=C\c3cnn(-c4ccccc4)c3)C2=O)c1,54.5% [setting not given] (active)
4,COP(=O)(Sc1ccccc1)C(Cc1ccccc1)NC(=O)OCc1ccccc1 (stereo not given),-3.05%
5,O=C1NC(=O)N(Cc2ccco2)C(=O)/C1=C\c1ccc(-c2ccc(F)cc2)o1,48.8% [setting not given] (active)
6,Cc1cc(N2CCNC[C@@H]2C)ccc1N1CC[C@H](O)C1,-0.67%
7,Nc1ccc([N+](=O)[O-])cc1,1.78%
8,CO[C@H]([C@H](C)/C=C/N(C)C=O)[C@@H](C)C(=O)CC[C@H](C)[C@H](O)[C@H](C)[C@H]1OC(=O)/C=C/C(C)=C/[C@H](O)[C@H](OC)C[C@@H]2C=CC[C@@H](C[C@H](OC)[C@@]3(CO3)[C@@H](OC)C[C@@H](OC)[C@@H]1C)O2,-33.1%
9,Cc1ccccc1CCC[C@@H](CC1CCCCC1)CN(C)C(=O)Oc1ccccc1,2.21%
10,COc1ccc2c(c1)[C@@]13CCCCC1[C@@H](C2)NCC3 (stereo not given in full),2.3% [setting not given]
